Assay outcomes from PubChem BioAssay.
PriA SSB inh: K. pneumoniae PriA-SSBct interaction inhibition; AlphaScreen SSBct-PriA binding, biotinylated peptide; inhibition, % at 33 µM; 430,000 compounds, 0.6% hits; AID 1272365; in the data active = inhibition mostly above about 37%, no sharp cut-off; inactive = mostly below about 20%;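 note: plate controls were negative control peptide for no effect and reference peptide for full effect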
Rv3671c inh: inhibitors of M. tuberculosis serine protease Rv3671c; P9WHR9; 320,000 compounds, 0.048% hits; AID 2606; inhibition, % at 5.96 µM; in the data active = inhibition above about 38%;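 note: extracellular domain of Rv3671c used as enzyme; 0% = enzyme with DMSO and 100% = no enzyme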
GDH-TPI counter-1: inhibits GDH-TPI coupling enzymes, artifact for Mtb FBA screen; GDH-TPI coupled enzyme counterscreen, NADH absorbance; AID 588335; inhibition, % at 4.8 µM; 360,000 compounds, 1.2% hits; in the data active = inhibition above about 30%;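 note: 0% = DMSO wells and 100% = wells lacking the enzyme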
Mtb FBA inh: inhibits M. tuberculosis FBA enzyme; AID 588726; purified M. tuberculosis FBA, fluorescence read-out; inhibition, % at 1 µM; 360,000 compounds, 2.3% hits;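 note: 0% = vehicle and 100% = reference inhibitor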
Mtb UGM inh: blocks M. tuberculosis UGM enzyme. purified UGM, fluorescence polarization probe displacement. inhibition, % at 10 µM. 320,000 compounds, 0.06% hits. AID 504406; in the data active = inhibition above about 10%, passing the limit was not always enough
Target sequence (P9WIQ1 whole entry, looked up): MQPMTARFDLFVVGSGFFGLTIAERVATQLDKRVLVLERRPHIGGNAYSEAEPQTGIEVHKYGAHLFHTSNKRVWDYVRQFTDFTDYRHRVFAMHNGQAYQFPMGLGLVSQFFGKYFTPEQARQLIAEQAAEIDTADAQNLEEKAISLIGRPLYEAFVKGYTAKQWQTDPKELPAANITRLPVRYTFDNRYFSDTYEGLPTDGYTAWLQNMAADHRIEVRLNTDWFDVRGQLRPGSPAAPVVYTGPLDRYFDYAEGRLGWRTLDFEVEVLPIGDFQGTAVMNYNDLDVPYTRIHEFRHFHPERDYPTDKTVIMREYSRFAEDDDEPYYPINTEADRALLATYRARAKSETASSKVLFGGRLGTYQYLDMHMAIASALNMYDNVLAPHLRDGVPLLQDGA
Mtb betalactam: beta-lactam sensitization of Mtb H37Rv. inhibition, % at 25 µM. M. tuberculosis H37Rv growth with meropenem, percent inhibition. AID 434955. 330,000 compounds, 0.27% hits; call rule not given here;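 note: growth measured after seven days incubation then overnight dye step; 0% = bacteria only wells and 100% = bacteria with antibiotic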
Mtb FBA confirm: Mtb FBA inhibition, confirmed. shares compounds with Mtb FBA inh. purified M. tuberculosis FBA, fluorescence read-out. inhibition, % at 1 µM. 5,600 compounds, 78% hits. AID 651616;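 note: 0% = vehicle wells and 100% = reference inhibitor wells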
GDH-TPI counter-2: inhibits GDH-TPI coupling enzymes, flagging Mtb FBA hits; inhibition, % at 1 µM; 5,600 compounds, 81% hits; AID 652141; shares compounds with Mtb FBA inh; GDH-TPI coupled enzyme counterscreen, fluorescence; in the data active = inhibition above about 10%
GDH-TPI dose: GDH-TPI dose response counter-screen for Mtb FBA; GDH-TPI coupled enzyme assay, fluorescence, artifact counterscreen; 170 compounds, 79% hits; IC50, µM; shares compounds with Mtb FBA inh; call rule not given here
* marks the source's active call; other numbers are inactive results; x = no result given. Only some compounds are listed: those with a hit (about 3.2% of all), similar ones and a draw of the others. Cut-off read from the data, not from the text of the source, unless noted: active = inhibition above about 27%; inactive = the rest.

SMILES	PriA SSB inh	Rv3671c inh	GDH-TPI counter-1	Mtb FBA inh	Mtb UGM inh	Mtb betalactam	Mtb FBA confirm	GDH-TPI counter-2	others
Cn1cccc(C(=O)NCCc2ccsc2)c1=O	-1.0	x	x	x	x	x	x	x
O=C(NCCN1CCOCC1)c1cc(-c2ccc(Cl)s2)nc2ccccc12	-10.2	-6.4	21.1	92.6*	-1.2	-0.4	148.4*	116.0*
CC(C)CC(C(=O)Oc1ccc2c3c(c(=O)oc2c1)CCC3)N1C(=O)c2ccccc2C1=O (stereo not drawn)	-10.2	x	4.3	31.1*	x	x	12.8	-3.0	GDH-TPI dose=5.55*
O=C(Nc1ccc(-c2nc3cccnc3s2)cc1)c1ccco1	2.0	-39.7	27.9	28.8*	-0.7	7.2	10.5	-2.2	GDH-TPI dose=3.15*
CC(C)(C)n1nnnc1CN(Cc1ccco1)Cc1cc2cc3c(cc2[nH]c1=O)OCO3	-3.4	-8.8	21.2	45.8*	0.7	-5.4	11.2	-4.1
COCCCNC(=O)c1cc2c(-c3ccc(Cl)cc3)nn(C)c2s1	-4.1	-28.4	19.7	74.0*	2.0	7.7	76.8*	73.1*
CC1CC(C)CN(S(=O)(=O)c2ccc(C(=O)Nc3ccc4c(c3)OCO4)cc2)C1 (stereo not drawn)	-18.0	x	x	x	x	x	x	x
CCOc1cccc2cc(C(=O)Nc3nnc(-c4cc(C)n(C)n4)o3)oc12	-8.0	x	x	x	x	x	x	x
CC(=O)Nc1ccc2c(CSc3nnc(N)s3)cc(=O)oc2c1	0.4	-7.7	41.8*	27.0*	-1.0	0.4	78.2*	67.2*
O=C(NN=Cc1cccc([N+](=O)[O-])c1)c1cc[n+](CCO)cc1	4.7	x	x	x	x	x	x	x
O=C(NCc1cccnc1)c1ccc2c(c1)N(Cc1ccccc1)CCS2	26.2	-10.3	3.4	75.5*	0.8	-1.6	162.9*	124.5*
Cc1cc(N2CCN(C3CCCCC3)CC2)n2c(nc3ccccc32)c1C#N	18.0	x	x	x	x	x	x	x
Cc1ccc(N2C(=O)C3N=NN(Cc4nc(-c5ccc6c(c5)OCO6)no4)C3C2=O)cc1F (stereo not drawn)	-2.0	x	x	x	x	x	x	x
CCCn1nc2cc(C(=O)NC3CCCc4ccccc43)ccc2c1OCC (stereo not drawn)	-8.1	-3.4	-7.6	55.8*	0.8	3.6	137.3*	99.4*
COc1ccc(OC)c(/C=N/NC(=O)CSc2cc(C)nc3c(OC)cccc23)c1	x	-0.2	9.5	29.7*	1.8	2.3	49.7*	35.3*
CN1CCN(CCNC(=O)c2ccc3nc(-c4ccc(F)cc4)c(-c4ccc(F)cc4)nc3c2)CC1	4.0	-12.3	6.1	57.8*	-1.8	0.6	18.7	6.3	GDH-TPI dose=3.36*
O=C(COc1ccc(F)cc1)Nc1nnc(-c2ccncc2)s1	-15.6	2.4	24.8	46.9*	2.0	2.2	90.0*	66.0*
COc1cccc(/C=C/c2nc(S(=O)(=O)c3ccccc3)c(N3CCC(C(N)=O)CC3)o2)c1	x	x	31.0*	38.1*	x	x	21.9	7.6	GDH-TPI dose=1.34*
CC1CCN(c2ccc3c(c2)S(=O)(=O)c2cccc(C(=O)NCc4cccc(F)c4)c2C3=O)CC1	5.4	-34.1	4.4	-7.3	3.7	1.0	x	x
COc1ccccc1OCC(=O)Nc1cccc(-c2nnc(-c3ccco3)o2)c1	-27.8	-16.4	2.2	17.9	-0.2	8.1	x	x
Cc1ccc(Cl)cc1NC(=O)C(=O)NN=Cc1ccc2c(c1)OCO2	1.4	x	x	x	x	x	x	x
O=C(NN=C1CCCc2c1[nH]c1ccc(Cl)cc21)c1ccncc1	15.0	x	x	x	x	x	x	x
CCN(CC)CCCNC(=O)c1cc2c(-c3cccc(OC)c3)nn(C)c2s1	-25.9	4.0	11.6	57.7*	0.0	9.1	101.5*	87.2*
COC(=O)c1sc(NC(=O)c2ccccc2)c(C#N)c1C	-17.0	x	x	x	x	x	x	x
Oc1ccccc1C1NN=C(c2ccccc2)S1 (stereo not drawn)	-25.3	-5.0	20.8	1.2	-0.5	1.1	x	x
CCCC(=O)Nc1nc2ccc(OC)cc2s1	-12.8	3.4	5.6	0.3	-0.5	4.2	x	x
C#CCn1c(=NC(=O)c2cc(OC)c(OC)c(OC)c2)sc2ccc(Cl)c(Cl)c21	-10.0	x	x	x	x	x	x	x
Cn1cccc1C(O)CCNC(=O)c1c(F)cccc1Cl (stereo not drawn)	-29.0	x	x	x	x	x	x	x
O=C(NCc1ccccc1-c1ccsc1)c1ccccc1Br	-16.0	x	x	x	x	x	x	x
